F-actin modifier = modifiers of cytoskeleton assembly; HUVEC TNFa F-actin phalloidin imaging, high content; inhibition, % at 2 µM; hit rate 0.18% among 91,000; AID 836;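 active = inhibition above the batch mean plus 3 SD and confirmed as a hit by visual image inspection, cut at about 30% in these data, passing the limit was not always enough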
ERb SRC1 inh = blocks coactivator binding to human estrogen receptor beta; Q92731; hit rate 1.3% among 86,000; TR-FRET ER-beta LBD / SRC1-Cy5 peptide binding; receptor agonist-loaded with 1 µM estradiol; inhibition, % at 25.6 µM;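 active = compounds whose percent inhibition of the receptor-coactivator binding signal exceeds about 50% in the single-dose screen, limit read from the data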
Target sequence (Q92731 whole entry, looked up, the tested form may be a part): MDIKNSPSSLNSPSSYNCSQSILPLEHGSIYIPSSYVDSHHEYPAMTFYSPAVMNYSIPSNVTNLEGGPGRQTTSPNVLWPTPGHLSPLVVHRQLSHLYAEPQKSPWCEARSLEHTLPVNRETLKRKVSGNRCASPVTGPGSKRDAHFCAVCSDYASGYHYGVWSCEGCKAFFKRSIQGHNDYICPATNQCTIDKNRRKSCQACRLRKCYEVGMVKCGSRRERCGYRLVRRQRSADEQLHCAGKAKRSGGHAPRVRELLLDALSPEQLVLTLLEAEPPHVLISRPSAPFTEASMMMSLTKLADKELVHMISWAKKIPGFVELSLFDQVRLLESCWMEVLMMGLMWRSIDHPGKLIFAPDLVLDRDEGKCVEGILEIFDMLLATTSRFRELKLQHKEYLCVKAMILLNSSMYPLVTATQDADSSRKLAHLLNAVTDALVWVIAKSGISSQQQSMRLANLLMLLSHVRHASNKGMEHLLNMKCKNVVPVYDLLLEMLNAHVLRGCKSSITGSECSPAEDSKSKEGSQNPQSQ
Calb biofilm kill = kills Candida albicans biofilms; C. albicans biofilm + clotrimazole, Alamar Blue; inhibition, % at 6 µM; hit rate 0.14% among 85,000; AID 834;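 active = inhibition above 20%; inactive = inhibition below 20%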;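 note: preformed 24 hr biofilms exposed to compound for 48 hr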
E-sel TNF inh = TNF alpha driven E-selectin expression inhibition | inhibition, % at 2 µM | HUVEC TNFa-induced E-selectin immunofluorescence, high content | hit rate 0.71% among 120,000;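 active = inhibition above the batch mean plus 3 SD, and confirmed as a hit on visual image review, cut at about 43% in these data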
ERa SRC1 pot = ER-alpha (human) coactivator binding potentiation; coactivator binding (% of control), % at 25.6 µM; TR-FRET ERalpha-LBD/SRC-Cy5 coactivator binding, 2 h; 100 = basal binding, no effect; hit rate 1.3% among 86,000; in the data active = activity above about 200%;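 note: binding measured in presence of low estradiol as agonist stimulus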
ERa SRC1 inh = blocks coactivator binding to human estrogen receptor alpha; inhibition, % at 25.6 µM; P03372; TR-FRET ER-alpha LBD / SRC-1 peptide, estradiol-bound; AID 629; hit rate 1.7% among 86,000; in the data active = inhibition above about 50%
Numbers stand for hits; n = inactive; x = no result given; [ ] = another dose, or the depositor's remark. Sampled rows, rich in hits. Any-hit rate of the full collection: about 2.9%.

SMILES	F-actin modifier	ERb SRC1 inh	Calb biofilm kill	E-sel TNF inh	ERa SRC1 pot	ERa SRC1 inh
COC(=O)CCC/C=C1/SCC(NC(=O)c2ccccc2)C1O (stereo not given)	n	n	n	n	213	n
CCOC(=O)C1CCN(C(=O)c2cn(CCOC)c(=O)c3c2c2ccccc2n3C)CC1	39	n	n	n	n	n
CCC(C(=O)OCn1nnc2ccccc2c1=O)c1ccccc1 (stereo not given)	x	x	x	n	x	x
Cc1ccc(-n2c(C)cc(C3N=C(N)Nc4nc5ccccc5n43)c2C)c(C)c1 (stereo not given)	n	n	n	x	n	53.1[fluorescence artefact?]
COC(=O)/C=C1\NC(=O)C(C)S1 (stereo not given)	x	x	x	n	x	x
COc1ccc(-c2nnc(SCC(=O)Nc3ccccc3)n2C)cc1	n	n	n	x	n	n
Clc1cccc(-c2nnc3sc(-c4ccc5c(c4)OCO5)nn23)c1	x	n	n	x	n	55.2
COc1cc(NS(=O)(=O)c2ccc(C)cc2)c2ncccc2c1	x	n	n	x	n	n
CCOC(=O)c1nnn(-c2nonc2N)c1CN(CC)c1ccccc1	n	n	n	n	n	n
COc1cc(CC(=O)OCC(=O)N2CC(=O)Nc3ccccc32)cc(OC)c1OC	x	x	x	n	x	x
COc1cc2[nH]c(=O)n(Cc3ccc(C(=O)NC4CCCC4)cc3)c(=O)c2cc1OC	n	n	24	n	n	n
O=c1[nH]c(=O)n(CCc2ccc(F)cc2)c(O)c1C=NCc1ccc2c(c1)OCO2	n	x	x	n	x	x
Cc1c(C(=O)N2CCc3ccccc3C2)oc2ccc(S(=O)(=O)N3CC(C)CC(C)C3)cc12 (stereo not given)	x	x	x	n	x	x
COc1ccc(-n2c(SCC(=O)NCc3ccco3)nc3c([nH]c4ccccc43)c2=O)cc1	n	n	n	82	n	n
CCCCc1ccc(-c2ccc(Br)cc2O)nc1	x	n	n	n	n	n
Cc1cc(C)n(-c2nc3ccccc3c(=O)n2OCCOc2ccccc2)n1	n	56[fluorescence artefact?]	n	n	n	n
CCOC(=O)CCS(=O)(=O)c1ccc(-c2ccc(S(=O)(=O)CCC(=O)OCC)cc2)cc1	n	x	x	n	x	x
O=C(COC(=O)c1ccccc1NC(=O)c1ccco1)NCC1CCCCC1	n	x	x	x	x	x
COc1ccc(NC(=O)c2cccs2)cc1NC(=O)c1ccco1	n	n	n	n	n	n
COc1cccc2c(=O)n(CC(=O)N3CCCc4ccccc43)ccc12	n	n	n	x	n	n
Cc1csc(NC(=O)CSc2nnc(CCNC(=O)c3cccs3)n2C)n1	n	n	n	n	n	n
Cc1c(Br)c([N+](=O)[O-])nn1CC(=O)Nc1sc2c(c1C(=O)OC(C)C)CCCC2	n	x	x	64	x	x
COc1cc2[nH]c(=O)n(CCC(=O)N3CCN(c4cc(Cl)ccc4C)CC3)c(=O)c2cc1OC	n	n	n	n	n	88[fluorescence artefact?]
CCOc1cc(NC(=O)c2cccs2)c(OCC)cc1NC(=O)c1ccco1	n	65	n	n	n	n
COCC(C)n1c(C)cc(C(=O)COC(=O)c2c(C)nn(-c3ccccc3)c2C)c1C (stereo not given)	n	n	n	n	n	n
SMILES	F-actin modifier	ERb SRC1 inh	Calb biofilm kill	E-sel TNF inh	ERa SRC1 pot	ERa SRC1 inh
Cc1c(CCO)c(=O)n(-c2ccccc2)n1S(=O)(=O)c1ccc(Cl)cc1	31.2	n	n	n	n	n
O=C(Nc1ccc(-c2nc3ncccc3o2)cc1)c1ccc(Br)o1	n	n	n	n	269[fluorescence artefact?]	n
Cc1cccn2c(=O)c3cc(S(=O)(=O)c4ccccc4)c(=N)n(Cc4ccco4)c3nc12	x	x	x	n	x	x
COc1ccc2cc(CN(CCO)C(=O)c3ccccc3F)c(=O)[nH]c2c1	n	n	n	100	n	n
COC(=O)c1ccc(C(=O)OC)c(NC(=O)c2cc3ccccc3o2)c1	n	n	n	n	364[fluorescence artefact?]	n
CCCn1nnc(NC(=O)c2cccc(OCC(C)C)c2)n1	x	n	n	93	n	n
O=C(CSc1nnnn1-c1ccccc1F)Nc1nc2ccccc2s1	n	x	x	n	x	x
Cc1nnc(SCCn2c(N3CCCC(C)C3)nc3c2c(=O)n(C)c(=O)n3C)s1 (stereo not given)	n	n	n	n	n	n
CCOC(=O)N1CCN(C(=O)c2ccc3c(=O)n(CCC4=CCCCC4)c(=S)[nH]c3c2)CC1	n	n	n	x	208	n
O=C(O)C1CCCCC1C(=O)NCCCCc1ccccc1 (stereo not given)	n	n	n	n	n	n
COc1cccc(OCc2nc3ncc(Br)cc3[nH]2)c1	n	n	n	n	n	n
COc1ccc(-n2c(COc3ccccc3)nnc2SCC(N)=O)cc1	n	n	n	81	n	n
CCOC(=O)c1cc2c(ccn2C)n1CC(=O)N1CCC(Cc2ccccc2)CC1	x	n	n	96	n	n
O=S(=O)(c1cccc(-c2cn3cccnc3n2)c1)N1CCCCCC1	n	n	n	n	n	58
O=C(Nc1ccc2c(c1)CCC2)C1CCN(c2ncccn2)CC1	x	n	n	n	n	n
N#Cc1ccsc1NC(=O)CSc1ncnc2ccccc12	n	61.3	n	n	n	90.6[fluorescence artefact?]
O=C(Nc1cccc(-c2nc3cccnc3s2)c1)c1ccco1	n	n	n	n	n	n
CC(C)NS(=O)(=O)c1ccc2c(c1)NCC2	x	x	x	n	x	x
Cn1c(C(=O)OC(C(=O)NC2CCCCC2)c2ccncc2)cc2sccc21 (stereo not given)	n	n	n	n	263[fluorescence artefact?]	n
CN1CCC(N(C)C(=O)CCc2nc3ccccc3n2-c2ccccc2)CC1	x	x	x	n	x	x
CSc1ccc(/C=N/NC(=O)CN2CCN(Cc3ccc(C)cc3)CC2)cc1	x	x	x	88	x	x
COc1ccccc1OCc1nnc(SCC(=O)NCc2ccco2)n1Cc1ccco1	n	n	n	n	207.0[fluorescence artefact?]	n
CCCN1c2cccc3cccc(c23)S1(=O)=O	x	n	n	n	n	n
CC(=O)Nc1ccc(N2CCN(C(C)=O)CC2)cc1	n	63	n	n	n	n
Cc1ccc(NS(=O)(=O)c2cccc(C(=O)OCC(=O)NCc3ccco3)c2)cc1	x	n	x	n	n	53
SMILES	F-actin modifier	ERb SRC1 inh	Calb biofilm kill	E-sel TNF inh	ERa SRC1 pot	ERa SRC1 inh
O=C(NCc1cccnc1)C1CCN(S(=O)(=O)c2cccs2)CC1	n	n	n	69.5	n	n
O=c1oc2ccccc2cc1NCc1ccccc1O	n	n	22	x	n	n
CCOC(=O)N1CCN(c2c(NCCCN3CCCCCC3)c(=O)c2=O)CC1	n	n	n	n	n	n
C/C(N)=C(/C#N)C(=O)CSc1nnc(Nc2c(C)cccc2C)s1	x	93[fluorescence artefact?]	n	n	n	87[fluorescence artefact?]
CSCCC(NC(=O)c1ccco1)C(=O)OCC(=O)Nc1sccc1C#N (stereo not given)	n	54	n	n	n	56[fluorescence artefact?]
c1cc2c(cc1-c1csc(NNC3=NCCCCC3)n1)OCCO2	x	x	x	n	x	x
Cc1ccc2nc(Nc3nc(=O)c4ccccc4n3C)nc(C)c2c1	x	n	n	x	n	60
